Type in all cases: functional
For assay [1], the target named is Solute carrier family 2, facilitated glucose transporter member 1 (Homo sapiens) (UniProt P11166). Kind of assay: ST_JUDE_LEISH: Cytotoxicity at 2uM final concentration against transgenic Leishmania Mexicana promastigotes LmGLUT1 that are glucose transport deficient and complemented with the human glucose transporter GLUT1. Activity is measured by DNA content using SYBR green in vitro.

For assay [2], the target named is Hexose transporter 1 (Plasmodium falciparum) (UniProt O97467). Kind of assay: ST_JUDE_LEISH: Cytotoxicity at 2uM final concentration against transgenic Leishmania Mexicana promastigotes LmPfHT that are glucose transport deficient and complemented with the Plasmodium falciparum hexose transporter. Activity is measured by DNA content using SYBR green in vitro.
Assay [3] has as its target Glucose transporter (Leishmania mexicana) (UniProt O61059). Kind of assay: ST_JUDE_LEISH: Cytotoxicity at 2uM final concentration against transgenic Leishmania Mexicana promastigotes LmGT2 that are glucose transport deficient and complemented with the L. Mexicana glucose transporter 2. Activity is measured by DNA content using SYBR green in vitro.

We go through 36 compounds from ChEMBL document CHEMBL3433997, “St. Jude Leishmania screening dataset” (2016).

Sequence of Solute carrier family 2, facilitated glucose transporter member 1 (Homo sapiens) (P11166 whole entry): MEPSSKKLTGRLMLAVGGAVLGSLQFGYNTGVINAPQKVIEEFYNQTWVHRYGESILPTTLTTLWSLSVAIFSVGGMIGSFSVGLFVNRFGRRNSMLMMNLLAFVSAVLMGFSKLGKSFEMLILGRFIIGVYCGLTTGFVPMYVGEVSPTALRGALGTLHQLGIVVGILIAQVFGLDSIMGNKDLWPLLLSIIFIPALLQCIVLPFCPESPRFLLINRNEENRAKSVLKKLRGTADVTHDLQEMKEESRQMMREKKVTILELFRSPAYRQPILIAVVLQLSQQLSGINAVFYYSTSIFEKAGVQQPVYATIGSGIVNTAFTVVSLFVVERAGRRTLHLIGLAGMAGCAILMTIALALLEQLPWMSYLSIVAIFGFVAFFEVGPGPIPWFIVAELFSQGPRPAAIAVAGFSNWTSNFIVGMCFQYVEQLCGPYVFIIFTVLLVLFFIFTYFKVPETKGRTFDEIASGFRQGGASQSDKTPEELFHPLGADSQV

As usually defined, the inhibition is the drop in the measured response relative to a control, in per cent. For the compound `CCC(CC)(Cc1ccccc1)NC(=O)[C@H](CC1CCCCC1)Nc1ccc(C#N)c2ccccc12`, the inhibition in assay [1] is -1.5%; in assay [2], -0.75%; in assay [3] it was -0.23%.
On the same counts, the results for `Cn1cnc2c(SCc3ccccc3OCc3ccccc3)ncnc21` are 6.91%, 5.44% and 4.68%.
Consider `CCCCN1CCN(CCCNc2c3ccccc3nc3ccccc23)CC1`, for which the inhibition in assay [1] stood at 68%; in assay [2] it was 80%; in assay [3] it was 55.3%.
`CCOc1ccc2c(=NN=Cc3cc(OC)c(OC)c(OC)c3)cc(C)[nH]c2c1`: the inhibition in assay [1] is 2.5%; in assay [2], 1.22%; in assay [3], -0.3%.
For `CC(=O)N/N=C/[C@H](CCc1ccccc1)NC(=O)[C@H](CC(C)C)NC(=O)c1ccc(F)cc1`, the inhibition came out at 6.34% in assay [1], 4.34% in assay [2] and 4.68% in assay [3].
Consider `O=C1COc2ccc(CNC3CCC(O)(CCc4ccnc5cc6c(cc45)OCCO6)CC3)nc2N1` (stereo not drawn), for which the inhibition was 3.59% in assay [1], 3.14% in assay [2] and 2.8% in assay [3].
On the same counts, the results for `Cc1nc(-c2ccncc2)sc1C(=O)Nc1ccc(Cl)cc1C(=O)Nc1ccc(Cl)cc1` are 3.13%, 3.01% and 2.19%.
`Cn1cccc1C(=O)NCC(CCNc1cc(=O)c2ccccc2[nH]1)NCc1cc(Br)cc(Br)c1` (stereo not drawn): the inhibition in assay [1] is 0.88%; in assay [2], 2.6%; in assay [3], 1.58%.
On the same counts, the results for `O=C(/C=C/c1ccc(Cl)c(Cl)c1)NC1CCC(CN2CCC(c3coc4ccccc34)CC2)CC1` (stereo not drawn) are -1.76%, 1.76% and -1.87%.
Regarding `CC(C)(C)C1CC(=O)CC2C(=O)N(c3ccc(Br)cc3)C(=O)C21` (stereo not drawn), the inhibition in assay [1] is 2.94%; in assay [2], 0.44%; in assay [3] it was -1.64%.
For `CN1CCN(CCCNCc2cccc(-c3ccc(CNCCc4ccccc4)cc3)c2)CC1`, the inhibition in assay [1] came to 2.41%; in assay [2], 3.07%; in assay [3], 1.49%.
Take `Clc1ccc(-c2cnc3ccc(NCCc4cccnc4)nn23)cc1`: the figures for the inhibition in assay [1], in assay [2] and in assay [3] were 1.24%, -1.47% and 0.12%, respectively.
On the same counts, the results for `O=C1Nc2ccc3ncccc3c2/C1=C/Nc1ccc(N2CCN(CCO)CC2)cc1` are 2.74%, 2.28% and 2.47%.
With `CO/N=C(\C)c1ccc2c(c1)CCN(CCC1CCC(NC(=O)/C=C/c3ccc(F)cc3)CC1)CC2` (stereo not drawn), the inhibition was 6.29% in assay [1], 3.02% in assay [2] and 11.2% in assay [3].
For the compound `COc1ccc(C(=O)NC2CCN(c3ccnc4cc(Cl)ccc34)C2)cc1` (stereo not drawn), the inhibition in assay [1] worked out at 1.59%; in assay [2] it was 1.83%; in assay [3], 0.51%.
On the same counts, the results for `Cc1cc(Nc2ccc(Oc3ccc(Cl)cc3)cc2)nc(N)n1` are 3.89%, 5.01% and 2.92%.
`CCN(CCCN1CCCCC1)c1cc(C)nc(Nc2ccc(C)c(C)c2)n1`: the inhibition in assay [1] was determined as 4.78%; in assay [2], 5.75%; in assay [3] it was 4.45%.
Consider `Cc1cnc(N2CCN(CCCN3CCCC3)CC2)nc1Oc1ccc(-n2ccnc2)cc1`, for which the inhibition in assay [1] is 2.28%; in assay [2], 2%; in assay [3], 3.96%.
With `CCn1ncc(Cl)c1CN(C)S(=O)(=O)c1ccc(Br)cc1`, the inhibition in assay [1] was -0.68%; in assay [2] it was -0.62%; in assay [3], -2.26%.
In the case of `O=C(Nc1ccc(CCN2CCC(c3nc(COCC(F)(F)F)c(-c4ccccc4)o3)CC2)cc1)c1ccc(F)cc1`, the inhibition in assay [1] is 2.62%; in assay [2], 2.23%; in assay [3] it was -0.66%.
On to `COc1ccc(Cl)cc1N1CCN(CCCNC(=O)c2ccc(-c3nc4ccc(C(F)(F)F)cc4[nH]3)c(C)c2)CC1`, for which the values for the inhibition in assay [1], in assay [2] and in assay [3] were 2.82%, 0.02% and 0.17%, respectively.
In the case of `CC(=O)N[C@H](C(=O)Nc1ccc(-c2cccc(-c3nc4cccc(C)c4[nH]3)c2)cc1)C(C)C`, the results for the inhibition in assay [1], in assay [2] and in assay [3] were 1.35%, 3.2% and 2.45%, respectively.
On the same counts, the results for `O=C(Nc1cccc(C(F)(F)F)c1)Nc1cc(F)c(F)cc1Cl` are 1.86%, 1.72% and 2.36%.
Take `Cc1cc(F)ccc1-c1nc(NCC(O)CNCCc2ccccc2)nc2c1ccc(=O)n2-c1c(F)cccc1F` (stereo not drawn): the results for the inhibition in assay [1], in assay [2] and in assay [3] were 5.26%, 4.59% and 6.47%, respectively.
`CCNc1cc(C)nc(Nc2ccc(C)cc2)n1`: the inhibition came out at 25.8% in assay [1], 7.92% in assay [2] and 5.86% in assay [3].
For the compound `COc1cc2c(cc1OCCN1CCC(N3CCCCC3)CC1)N(C(=O)/C=C/c1ccccc1Cl)CC2`, the inhibition in assay [1] is 0.24%; in assay [2] it was 1.79%; in assay [3], 1.83%.
Turning to `O=C(Nc1cccc(C(F)(F)F)c1)NC1CCN(c2ccnc3ccccc23)C1` (stereo not drawn), the results for the inhibition in assay [1], in assay [2] and in assay [3] were 1.65%, -0.4% and 6.33%, respectively.
`CC(=O)c1c(CC(=O)O)c2ccccc2n1O`: the inhibition was found to be 2.28% in assay [1], 4.52% in assay [2] and 3.07% in assay [3].
For the compound `CN1CCC=C(C(=O)NCC(C)(C)c2nc(-c3ccc(Cl)c(O)c3)c(-c3ccncc3)[nH]2)C1`, the figures for the inhibition in assay [1], in assay [2] and in assay [3] were 6.76%, 9.88% and 7.7%, respectively.
For `CC(C)n1ncc2c(C(=O)N3CCCCCC3)cc(-c3ccccc3)nc21`, the inhibition in assay [1] is -0.35%; in assay [2], -0.92%; in assay [3], -5.3%.
On the same counts, the results for `O=C(Nc1cccc(-c2csc(-c3nc4ccccc4[nH]3)c2)c1)c1cccnc1` are 1.57%, 4.05% and -0.53%.
As for `O=S(=O)(c1ccc(Oc2ccccc2)cc1)N(CCC(O)(C(F)(F)F)C(F)(F)F)Cc1cccc(O)c1`, the values for the inhibition in assay [1], in assay [2] and in assay [3] were -1.44%, -3.19% and -4.58%, respectively.
For `CCCCCC(C)C(C)c1cc(O)c2c(c1)OC(C)(C)CC2c1cc[n+]([O-])cc1` (stereo not drawn), the inhibition in assay [1] amounted to 3.19%; in assay [2] it was 4.07%; in assay [3], 4.64%.
On the same counts, the results for `Cc1cnc2cc3c(cc2c1N1CCN(C)CC1)NCC3` are -0.55%, -0.98% and -1.24%.
On to `O=S(=O)(NCCN1CCCC1)c1ccc(-c2ccc(CNCc3ccccc3)cc2)cc1`, for which the figures for the inhibition in assay [1], in assay [2] and in assay [3] were 2.85%, 1.2% and -0.93%, respectively.
In the case of `O=C1c2ccccc2C(=O)N1CCOc1c(Br)cc(Br)cc1CNCCCNc1cc(=O)c2ccccc2[nH]1`, the inhibition in assay [1] was 2.28%; in assay [2], 1.96%; in assay [3], 3.03%.
